Screening results as filed in PubChem.
SW480 rereplic – inducers of DNA re-replication in SW480 colon cancer cells; actives 1.8% (n = 340,000); Potency, µM (doses to about 46.1 µM), for the others: top-dose re-replication activation, hits mostly activators; SW480 DNA re-replication, Hoechst DNA content imaging, 48 h; also: potency is read from the fitted curve at half-maximal effect; % of control where 0% means no effect; nearly all actives have a fitted effect of over 55% in size
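250 cells/well; 23 nL cpd via pin tool; 48 hr, 37 C, 5% CO2; Hoechst 40 min; imager read of total nuclear intensity, ex 405/em 500-530 nm.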
MCF10A rerep – inducers of DNA re-replication in MCF 10A breast cells; MCF 10A DNA re-replication, Hoechst nuclear intensity, 48 h; Potency, µM (titrated, usually from 46.1 µM), for the others: at the top dose activity, positive = re-replication, actives largely listed as activators; actives 2.9% (n = 350,000); AID 624296; also: potency is read from the fitted curve at half-maximal effect; % of control where 0% means no effect; nearly all actives have a fitted effect of over 50% in size
Vif-APOBEC3G blk – Vif-A3G binding inhibition. HeLa A3G-eYFP + Vif (tagged APOBEC3G with the HIV-1 protein that degrades it), YFP fluorescence, overnight. Potency, µM (series often up to 46.1 µM), for the others: top-dose activity, negative = active, actives largely listed as inhibitors. Q9HC16. actives 0.076% (n = 410,000); also: potency is read from the fitted curve at half-maximal effect; % is scaled to controls: 0 for no effect and ±100 for the full control effect; nearly all actives have a fitted effect of over 60% in size
Target sequence (Q9HC16 whole entry, looked up): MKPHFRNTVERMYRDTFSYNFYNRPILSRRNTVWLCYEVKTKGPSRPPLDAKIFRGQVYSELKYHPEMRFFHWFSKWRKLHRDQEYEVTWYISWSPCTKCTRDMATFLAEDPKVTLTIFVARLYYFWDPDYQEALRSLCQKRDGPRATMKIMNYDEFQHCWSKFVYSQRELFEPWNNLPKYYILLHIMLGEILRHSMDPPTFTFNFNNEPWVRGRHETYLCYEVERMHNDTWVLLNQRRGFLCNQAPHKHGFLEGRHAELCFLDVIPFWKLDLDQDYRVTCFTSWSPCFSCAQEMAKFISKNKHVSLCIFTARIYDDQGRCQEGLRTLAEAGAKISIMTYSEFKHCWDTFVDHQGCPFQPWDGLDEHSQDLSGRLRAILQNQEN
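HeLa cells stably expressing Vif and C-terminally eYFP-tagged A3G, seeded overnight at 37 deg C, then exposed to compound by pintool overnight at 37 deg C. Rise in yellow fluorescence (Ex 488/Em 500-530, Acumen) marks blocked Vif-driven A3G degradation.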
Vif-APOBEC3F blk – inhibitors of Vif-A3F interaction; HeLa A3F-eYFP + Vif (tagged APOBEC3F with the HIV-1 protein that degrades it), YFP fluorescence increase; Potency, µM (highest dose often 46.1 µM), for the others: top-dose activity, negative = active; actives 0.2% (n = 390,000); AID 602313; also: potency is read from the fitted curve at half-maximal effect; % of control where 0% means no effect; nearly all actives have a fitted effect of over 65% in size
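Fluorescence increase (Ex 488/Em 500-530) after overnight compound treatment at 37 deg C flags inhibition of Vif-driven A3F-eYFP loss in stable HeLa A3F-eYFP/Vif cells seeded overnight beforehand.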
IL-1B inflam inh – blocks inflammasome-driven IL-1 beta release | THP-1 LPS/ATP IL-1B secretion, AlphaLISA, 16 h; active compounds read low | activity change, % at 57.5 µM | actives 4.7% (n = 360,000); in the data active = activity change below about -50%; inconclusive = mostly about -30% to -49%; also: % is scaled to controls: 0 for no effect and ±100 for the full control effect
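Secreted IL-1B measured by AlphaLISA bead assay after 16 h compound exposure of THP-1 cells; compounds (final up to 57.5 uM) added 1 h before LPS (250 ng/mL) and ATP (1.25 mM) stimulation; lower signal means less secretion.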
Giardia killer – kills Giardia lamblia | Giardia lamblia trophozoite viability | activity change, % at 7.66 µM, hits read low | actives 0.15% (n = 340,000); in the data active = activity change below about -80%; inconclusive = between about -30% and that limit;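 also: parasites exposed to compound for two days anaerobically before the ATP read; % is scaled to controls: 0 for no effect and ±100 for the full control effect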
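Trophozoite viability was measured as ATP-dependent luminescence, read 15-30 min after reagent addition. Before that, parasites at 100 cells/well were exposed to compounds for 48 h, anaerobically, at 37 deg C.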
The depositor's hits bear a star; ? = inconclusive; nt = not tested or not shown; [ ] = another dose, or the depositor's remark. A selection: hits, their analogues and other compounds. The true share with any hit is near 6.9%. Unless noted, calls follow the shape of the dose curve; as a rule, active = well fitted curve in the direction sought with a large enough effect; inconclusive = small, poorly fitted or top-dose-only effect, or another doubt; inactive = no such curve, though single readings can be large; an effect the other way counts as inactive or inconclusive.

SMILES | SW480 rereplic | MCF10A rerep | Vif-APOBEC3G blk | Vif-APOBEC3F blk | IL-1B inflam inh | Giardia killer
CCOC(=O)C1(Cc2ccccc2)CCN(Cc2cccc(OC)c2O)CC1 | 0% | 20% | 0% | 8% | -50* | -10
COc1ccc(C(=O)NCCCN=C2NS(=O)(=O)c3ccccc32)cc1 | -6% | -5% | 1% | -4% | -9 | -1
COc1ccc(N(C(=O)/C=C/C(=O)Nc2cc(C)on2)C(C(=O)NC2CCCC2)c2ccccc2C)cc1 (centres undefined) | ? | ? | -28% | 1% | -87* | 2
O=C1Nc2ccccc2C1=Nc1ccccc1-c1ccccc1 | -2% | 28% | -12% | -14% | -70* | 5
COc1ccc(NC(=O)Cn2c(C)cc3ccccc3c2=O)c(OC)c1 | nt | nt | -1% | 2% | nt | nt
Cc1cc(NC(=O)/C=C/c2ccc(F)cc2)n(-c2nc3ccccc3[nH]2)n1 | 2% | ? | -2% | -14% | 7 | -11
Cc1cccc(OCc2nnc(SCC(=O)Nc3ccc(C)cc3C)o2)c1 | nt | nt | -1% | -6% | nt | nt
COC(=O)C1=C(C)N(Cc2ccccc2)C(=NCCc2cccnc2)N[C@H]1c1ccc(Br)cc1 | ? | 29% | 1% | 3% | -4 | 4
Cc1cc(NC(=O)c2c(F)cccc2Cl)n(-c2nc3ccccc3[nH]2)n1 | -5%[9.22 µM] | 10µM* | 3% | -16% | 0 | -8
CC(C)(C)NC(=S)N/N=C\c1ccc(-c2ccc([N+](=O)[O-])cc2)o1 | 21µM* | 16µM* | 10µM* | 25µM* | nt | -28
CCOC(=O)C1(Cc2ccccc2)CCN(Cc2cnn(C(C)C)c2)CC1 | 2% | ? | -4% | 5% | 33 | 3
CCC1Oc2ccc(C)cc2N(CC(=O)N(Cc2ccc(C)o2)C2CCCC2)C1=O (centres undefined) | ? | ? | -7% | 6% | -67* | 2
O=C(CCc1ccccc1)Nc1ccc(Cl)cn1 | 6.5µM* | 5.8µM* | ? | nt | 0 | 12
Cc1nc(Nc2ccc(Cl)c(Cl)c2)sc1C(=O)Nc1ccccc1 | 28% | 23µM* | 2% | -13% | -26 | 5
CCOc1cccc(C(=O)Nc2cccc(-c3nc4ncccc4o3)c2C)c1 | 1% | ? | -1% | 3% | -63* | 13
CCOc1ccc(Nc2nc3c(S(=O)(=O)c4ccc(CC)cc4)nnn3c3ccc(Cl)cc23)cc1 | nt | nt | 5% | -4% | nt | nt
CCCCOc1ccccc1C(=O)Nc1nonc1-c1ccccc1 | nt | nt | 9% | 0% | nt | nt
O=[N+]([O-])c1cc(Cl)ccc1Nc1nc(Nc2ccc(Cl)cc2[N+](=O)[O-])nc(N2CCOCC2)n1 | nt | nt | -3% | nt | nt | 10
Cc1sc2nc(CN3CCCC3)nc(Cl)c2c1C | ? | ? | -4% | -1% | -72* | -3
O=c1[nH]c2cc([N+](=O)[O-])c([N+](=O)[O-])cc2[nH]c1=O | 6.5µM* | 0% | 3% | -1% | -11 | -11
COCOc1ccc(/C=C2/Oc3cc(OCOC)cc(OCOC)c3C2=O)c(OCOC)c1 | ? | 6.5µM* | -4% | -1% | -12 | 0
COC(=O)c1ccc(NC(=O)CC2C(=O)N(c3ccccc3)C(=O)N2Cc2ccc(F)cc2)cc1 (centres undefined) | nt | nt | -2% | 0% | nt | nt
O=S(=O)([N-]c1nc2ccccc2nc1-n1cc[n+](Cc2ccccc2)c1)c1ccc(Br)cc1 | 18µM* | 18µM* | -2% | ? | nt | 5
O=C(Nc1ccc(N2CCCCC2)c(Cl)c1)c1ccc(N2CCOCC2)c([N+](=O)[O-])c1 | 0% | 14% | 0% | -12% | -13 | 3
COc1cc(Cl)c(C)cc1Nc1nc2ccccc2n2cnnc12 | nt | nt | -2% | -4% | nt | nt
CSC(=S)NN=C(C)c1cccc(C)n1 | 0.37µM* | ? | -28% | 1% | ? | -1
Cc1ccc(C)c(OCCCNC2CCCC2)c1C | ? | ? | -2% | -1% | -8 | 2
CC(C)CCNC(=O)CN1C(=O)CSc2ccc(S(=O)(=O)N3CCCCC3)cc21 | nt | nt | -4% | -1% | nt | nt
CC1CCN(CCCNC(=O)c2cc3c(=O)n(C)c4ccccc4c3n2C)CC1 | -3% | 15% | 6% | -1% | -66* | 4
